For 40 compounds, growth inhibition results are on record in PubChem BioAssay (NCI).

The structures appear in SMILES notation. The panel holds about 79,000 compounds, 15% with a hit somewhere; the sample as a whole holds those more often. Activity calls are given as the source filed them. Rule as the data show it: active = growth inhibition above about 70%; inactive = the rest.

The nature of the assay: NCI Yeast Anticancer Drug Screen. Data for the bub3 strain (AID 167). The note with it: S. cerevisiae bub3 mutant strain, at 50.0 µM, hits give high values. Put shortly:
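Mutant yeast screening strain plus compound; vehicle-treated cultures serve as the 0% inhibition reference.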
Consider `Cc1cn(C)c2c1-c1c(cnn1-c1ccccc1)CC2`, for which the growth inhibition was 4.8% (inactive).
With `C[n+]1nc2ccccc2c(=Nc2ccccc2[N+](=O)[O-])[n-]1`, the growth inhibition was 8.5% (inactive).
For `O=S(=O)(c1ccccc1)N1CCCCC1` the value was 29.5% (inactive).
For `CCN(CC)Cc1cc(Nc2nc(/C=C/c3ccccc3)nc3ccccc23)ccc1O` the value was -6.7% (inactive); for `S=C1N=C2c3ccccc3C2C(=S)S1` (stereo not given), 4.75% (inactive); for `O=Cc1c2cnc(c1O)CSCCCCSC2`, -16.4% (inactive).
For `NC(=O)c1csc(NC2OC(CO)C(O)C(O)C2O)n1` (stereo not given) the value was -0.25% (inactive); for `O=[N+]([O-])c1ccc(N=Nc2c(O)[nH]c3ccc(Br)cc23)c([N+](=O)[O-])c1`, -20.6% (inactive).
As to `CCN(CC)Cc1cc(N)cc(N=Nc2ccc3c(c2)c2ccccc2n3CC)c1O`, the growth inhibition is -3.4% (inactive).
In the case of `O=C(Nc1cccnc1)c1ccc([N+](=O)[O-])s1`, the growth inhibition is 11.1% (inactive).
For `CC1=NN(c2nc(N)nc(CCl)n2)CC1` the value was 11.5% (inactive); for `Clc1cc(Cl)c2ccc3c(Cl)cc(Cl)c4ccc1c2c43`, -30.8% (inactive).
With `CC(C)CCCC(C)C1CCC2C(CC(=O)O)C(C3(C)CCC(O)CC3=O)CCC2(C)C1` (stereo not given) the figure was 1.85% (inactive); with `[Cl][Pt+2][Cl].[NH-]c1ccccc1F.[NH-]c1ccccc1F`, -26.9% (inactive).
With `COc1cc([N+](=O)[O-])ccc1NC(=O)C(Br)C(Br)C(=O)O` (stereo not given) the figure was -0.35% (inactive); with `Cc1cccc(C=NC23CC4CC(CC(C4)C2)C3)c1`, -44.9% (inactive).
Regarding `CC[P+](C)(Cc1ccccc1)c1ccccc1` (stereo not given), the growth inhibition is 9.45% (inactive).
Consider `CC(C)N=C(c1ccccc1)N(O)c1ccccc1`, for which the growth inhibition is 4.2% (inactive).
With `Cc1cccc(N=Nc2c(C)nc(N)nc2C)c1C` the figure was -13.6% (inactive); with `COc1ccc(NC(=O)N2CC3CCN2CC3)cc1`, -12.7% (inactive); with `Cn1c(=O)c2c(nc(OCC[N+](C)(C)C)n2C)n(C)c1=O`, 1.85% (inactive).
With `CCCNC(=O)c1cccc2c1-c1ccccc1C2=O` the figure was 4.65% (inactive); with `CN(C)CCC1(C2=CCCC2)CC/C(=C\c2ccc3c(c2)OCO3)C1=O` (stereo not given), -2.55% (inactive).
With `C/C(CCc1cnc2ccccc2c1)=N/NC(N)=O` the figure was 67.3% (inactive); with `C=C[C@@]1(C)CC2CC[C@]3(C)C(C)=CC(=O)CC3[C@]2(C)CC1O` (stereo not given in full), 13% (inactive); with `Cc1cc2c(c3oc(C4(C)OC4C4OC4C)cc(=O)c13)C(=O)c1c(O)c(C3CC(C)(N(C)C)C(O)C(C)O3)cc(C3CC(N(C)C)C(O)C(C)O3)c1C2=O` (stereo not given), 89.2% (active).
Take `Cc1nc(NS(=O)(=O)c2ccc(N)cc2)nc(C)c1Br`: the growth inhibition is -14.7% (inactive).
For `N#C/C(=C\c1ccc2c(c1)OCO2)C(=O)N/N=C/c1ccc2c(c1)OCO2` the value was -0.1% (inactive); for `Fc1ccc(NC(=S)Nc2ccccn2)cc1`, 6.05% (inactive).
For `OCC(O)C(O)C(O)CN=Cc1ccccc1O` (stereo not given) the value was -1.15% (inactive).
With `Clc1ccc(/C=C2\c3ccccc3-c3nc4ccccc4nc32)cc1` the figure was -8.25% (inactive).
In the case of `CN1C(=O)N/C(=C\c2ccc(S(=O)(=O)N/N=C\C(O)C(O)C(O)CO)cc2)C1=O` (stereo not given), the growth inhibition was -39.1% (inactive).
With `O=C(O)Cc1ccc(-c2ccccc2)cc1` the figure was 20.5% (inactive).
For `CCOC(=O)C1C(C)=CC(=O)CC1C` (stereo not given) the value was 4.5% (inactive).
For `N#Cc1c(-c2ccccc2)cc(-c2cccs2)c(C#N)c1N` the value was 12.8% (inactive); for `CCc1ccc2[nH]nc(CCC(=O)O)c(=O)c2c1`, -23.2% (inactive).
With `CCN(CC)C(=S)SCCC(N)=O`, the growth inhibition is -1.25% (inactive).
With `CCCCNC(=S)SSSSC(=S)NCCCC` the figure was 8.7% (inactive); with `CC1=NN(C(=O)CC(=O)Nc2ccccc2C)C(=O)C1N=Nc1ccc(S(=O)(=O)c2ccc(N=NC3C(=O)N(C(=O)CC(=O)Nc4ccccc4C)N=C3C)cc2)cc1` (stereo not given), -8.75% (inactive); with `Cc1ccc(-n2cc(-c3ccc(Cl)cc3)c3c2N=CN2NC(c4ccco4)=NC32)cc1` (stereo not given), 11% (inactive).
